Results filed as inconclusive are left out. Where a call stands in place of a potency, no number is given. Active and inactive are the calls of the source. Unless noted, calls come from the whole dose curve; as a rule, active = well fitted curve in the direction sought with a large enough effect; inconclusive = small, poorly fitted or top-dose-only effect, or another doubt; inactive = no such curve, though single readings can be large; an effect the other way counts as inactive or inconclusive.
Tests used:
[1] = qHTS of Trypanosoma Brucei Inhibitors: LOPAC Validation (AID 624147)
Method in brief: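 TbPYK + substrate in 50 mM TEA pH 7.2, 100 mM KCl, 10 mM MgCl2, 0.05% BSA, 0.01% Tween-20; cpd pinned; ADP 130 uM final; 45 min RT; Kinase-Glo Plus 10 min; luminescence endpoint.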

[2] = target: Glucagon-like peptide 1 receptor (Homo sapiens) (UniProt P43220); experiment: qHTS of GLP-1 Receptor Agonists: LOPAC Validation (AID 624148);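 note: higher luminescence signal means agonism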
Sequence of Glucagon-like peptide 1 receptor (Homo sapiens) (P43220 whole entry, looked up): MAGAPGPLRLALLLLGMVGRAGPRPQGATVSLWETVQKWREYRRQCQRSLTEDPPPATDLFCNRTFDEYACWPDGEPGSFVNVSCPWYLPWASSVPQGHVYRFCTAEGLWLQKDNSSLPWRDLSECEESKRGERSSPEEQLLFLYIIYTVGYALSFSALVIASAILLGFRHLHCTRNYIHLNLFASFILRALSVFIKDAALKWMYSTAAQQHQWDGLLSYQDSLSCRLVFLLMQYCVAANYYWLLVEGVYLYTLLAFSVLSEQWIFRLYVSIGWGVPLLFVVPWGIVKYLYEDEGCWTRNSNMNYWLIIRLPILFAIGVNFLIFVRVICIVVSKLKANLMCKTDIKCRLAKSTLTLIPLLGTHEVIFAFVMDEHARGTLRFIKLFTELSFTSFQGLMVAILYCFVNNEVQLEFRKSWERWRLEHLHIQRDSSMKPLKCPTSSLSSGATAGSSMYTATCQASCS
Method in brief: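 HEK293 cells stably co-expressing a cAMP-responsive luciferase reporter and a hypersensitive GLP-1R were plated 12 h at 37 °C and exposed to compounds for 4-6 hr at 37 °C, 5% CO2. Luminescence was read 12 min after adding detection reagent.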

[3] = qHTS of Nrf2 Activators: LOPAC Validation (AID 624149)
Method in brief: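 Luciferase signal from ARE activation, read with Steady-Glo after 30 min at room temperature. Compounds were pin-transferred onto AREc32_Fluc cells (1000/well, OPTI-MEM/5% FBS, seeded overnight) and left 24 hr at 37 deg C.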

[4] = HTS Assay for Allosteric Antagonists of the Human D2 Dopamine Receptor: Hit Validation in HTRF (AID 624455);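 note: stable D1 dopamine receptor cell line scored for blocking the D1 response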
Method in brief: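 Inhibition of the D1-mediated response was measured by HTRF. Cells used were a line stably expressing the D1 dopamine receptor.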

[5] = Cell Proliferation Assay against the HBL1 Cell Line (AID 651646); conditions: HBL1 DLBCL cells; at 46.1 µM (top of the series) unless noted;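 note: cells exposed to compound for 48 h before reading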
Method in brief: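 After a 48 h incubation of 500 HBL1 cells/well in phenol red-free RPMI plus 5% FBS, relative luciferase units from CellTiter-Glo gave percent activity against DMSO and 9.2 uM bortezomib (final) controls.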

[6] = qHTS Assay for Identification of Small Molecule Antagonists for NFkB Signaling Pathway. (AID 624479; calls by dose curve;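 note: pathway stimulated with TNF alpha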; note: potency is the fitted concentration of half-maximal effect)
[7] = Cell Proliferation Assay against the TMD8 Cell Line (Caspase readout at 16 hrs) (AID 651712); note: potency is the fitted concentration of half-maximal effect
Method in brief: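 16 h, 37 °C, TMD8 (500 cells/well), RPMI/5% FBS no phenol red; Caspase-Glo 3/7, 15 min RT, luminescence; %act: DMSO 0, bortezomib 9.2 uM final 100.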

[8] = Cytotoxicity counterscreen for NFkB agonists and antagonists (AID 624476);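 note: cells exposed to compound for 48 hours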; note: potency is the fitted concentration of half-maximal effect
[9] = Cell Proliferation Assay against the TMD8 Cell Line (Caspase readout at 8 hrs) (AID 651713); note: potency is the fitted concentration of half-maximal effect
Method in brief: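 Apoptosis read-out: Caspase-Glo luminescence after 8 h compound exposure of TMD8 lymphoma cells at 37C, 5% CO2. Signals were normalized as percent activity between DMSO and bortezomib (9.2 uM final) controls.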

[10] = Cell Proliferation Assay against the TMD8 Cell Line (AID 651645); conditions: TMD8 DLBCL cell line proliferation/viability; at 46.1 µM (top of the series) unless noted;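 note: cells exposed to compound for 48 h before reading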
Method in brief: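 Viability by CellTiter-Glo after 48 h compound exposure of 500 log-phase TMD8 cells per well (RPMI, 5% FBS). Percent activity scaled between DMSO (100%) and 9.2 uM final bortezomib (0%).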

CC1(C)CCC2=C(O1)c1ccccc1C(=O)C2=O
outcome [1]: inactive | outcome [2]: inactive | outcome [3]: inactive | outcome [4]: inactive

CC(=O)N[C@@H](CS)C(=O)O
outcome [1]: inactive | outcome [2]: inactive | outcome [3]: inactive | outcome [4]: inactive

O=c1cc(-c2ccc(O)cc2)oc2cc(O)cc(O)c12
outcome [1]: inactive | outcome [2]: inactive | outcome [3]: inactive | outcome [4]: inactive

O=C(NCCN1CCOCC1)c1ccc(Cl)cc1
outcome [1]: inactive | outcome [2]: inactive | outcome [3]: inactive | outcome [4]: inactive

CO[C@H]1C=CC=C(C)C(=O)NC2=CC(=O)C(NCCN(C)C)=C(C[C@@H](C)C[C@H](OC)[C@@H](O)[C@@H](C)C=C(C)[C@@H]1OC(N)=O)C2=O
viability, percent of control [5]: 4.29%

CCOC(CN1C(=O)[C@](CC(=O)Nc2ccc(C)cc2)(NC(=O)Nc2ccc(C)cc2)c2ccccc21)OCC
Potency [6]: 18.8 µM (active) | viability, percent of control [5]: 4.35%

O=C(Nc1ccccc1-c1cn2c(CN3CCNCC3)csc2n1)c1cnc2ccccc2n1
Potency [6]: inactive | viability, percent of control [5]: 2.43% | Potency [7]: inactive

CN1CCN(CCOc2cc(OC3CCOCC3)c3c(Nc4c(Cl)ccc5c4OCO5)ncnc3c2)CC1
viability, percent of control [5]: 19.4%

CC(C)(C)C(=O)Oc1ccc2c(c1)nc(NC(=O)c1cccc([N+](=O)[O-])c1)n2CCCO
Potency [8]: inactive | Potency [6]: 4.73 µM (active) | viability, percent of control [5]: 16.8% | Potency [7]: inactive | Potency [9]: inactive

CCOc1ccc(Nc2nc(-c3c(C)nc4ccccn34)cs2)cc1
viability, percent of control [5]: 14.7% | Potency [7]: 0.105 µM (active)

CC(C)[C@H](CO)Nc1nc(Nc2ccc(C(=O)O)c(Cl)c2)c2ncn(C(C)C)c2n1
Potency [8]: inactive | Potency [6]: inactive | viability, percent of control [5]: 129% | Potency [7]: inactive | Potency [9]: inactive

Cc1ccc(F)c(NC(=O)Nc2ccc(-c3cccc4[nH]nc(N)c34)cc2)c1
Potency [6]: 1.49 µM (active) | viability, percent of control [5]: 8.04% | Potency [7]: inactive | Potency [9]: inactive

O=c1cc(N2CCOCC2)oc2c(-c3cccc4c3sc3ccccc34)cccc12
Potency [8]: 18.7 µM (active) | Potency [6]: 13.3 µM (active) | viability, percent of control [5]: 2.43% | Potency [9]: 20.9 µM (active)

CC(C)(C)c1cc(C(=O)O)c(NC(=O)Nc2ccc3[nH]ncc3c2)s1
Potency [8]: inactive | Potency [6]: inactive | viability, percent of control [5]: 100% | Potency [7]: inactive | Potency [9]: inactive

OC[C@H]1O[C@@H](n2cnc3c2NC=NC[C@@H]3O)C[C@H]1O
Potency [8]: inactive | Potency [6]: inactive | viability, percent of control [5]: 105% | Potency [7]: inactive | Potency [9]: inactive

CO[C@H]1C[C@@H]2CC[C@@H](C)[C@@](O)(O2)C(=O)C(=O)N2CCCC[C@@H]2C(=O)O[C@H]([C@H](C)C[C@@H]2CC[C@H](OCCO)[C@H](OC)C2)CC(=O)[C@H](C)C=C(C)[C@@H](O)[C@@H](OC)C(=O)[C@H](C)C[C@H](C)C=CC=CC=C1C
viability, percent of control [5]: 9.54% | Potency [7]: inactive

O=C(N[C@@H](c1ccccc1)[C@@H]1CCCCN1)c1cccc(C(F)(F)F)c1Cl
Potency [8]: inactive | Potency [6]: inactive | viability, percent of control [5]: 28.1% | Potency [9]: inactive

O=C(CCCCCCC(=O)Nc1ccccc1)NO
Potency [8]: 38.2 µM (active) | Potency [6]: inactive | viability, percent of control [5]: 3.42% [at 92.2 µM] | Potency [7]: 0.429 µM (active) | Potency [9]: inactive

CC(C)(C)COc1ccc(-n2cc(C(=O)O)cn2)cc1C#N
Potency [8]: inactive | Potency [6]: inactive | viability, percent of control [5]: 90.4% | Potency [7]: inactive | Potency [9]: inactive

O=C(O)c1ccc(-c2cc3cccnc3c(-c3ccc4nonc4c3)n2)cc1
Potency [8]: inactive | Potency [6]: inactive | viability, percent of control [5]: 91.1% | Potency [7]: inactive | Potency [9]: inactive

COc1cc2ncnc(-n3nc(-c4ccccn4)nc3N)c2cc1OC
Potency [6]: 1.88 µM (active) | viability, percent of control [5]: 17.1% | Potency [7]: 16.6 µM (active) | Potency [9]: 20.9 µM (active)

Clc1ccc(-c2nc3sccn3c2C=NOCc2ccc(Cl)c(Cl)c2)cc1
Potency [6]: inactive | viability, percent of control [5]: 4.32% | Potency [7]: inactive | Potency [9]: inactive

COc1cc2nc(-c3ccc(N4CCN(C)CC4)cc3)nc(NCCN3CCOCC3)c2cc1OC
Potency [6]: inactive | viability, percent of control [5]: 5.66% | Potency [9]: 29.6 µM (active)

O=C(Nc1cc(Cl)cc2c1[nH]c1cnccc12)c1cccnc1
Potency [8]: inactive | Potency [6]: 18.8 µM (active) | viability, percent of control [5]: 32.9% | Potency [9]: inactive

NC(CO)(CO)CCc1ccc(Sc2cccc(OCc3ccccc3)c2)cc1Cl
viability (% of control) [10]: 0.474% | viability, percent of control [5]: 1.28% | Potency [7]: inactive

COc1cc2ncnc(Nc3ccc(F)c(Cl)c3)c2cc1OCCCN1CCOCC1
Potency [8]: inactive | viability, percent of control [5]: 40.3%

CS(=O)c1ccc(-c2nc(-c3ccc(F)cc3)c(-c3ccncc3)[nH]2)cc1 (configuration not stated)
Potency [8]: inactive | Potency [6]: inactive | Potency [7]: inactive | Potency [9]: inactive

COc1ccc(C2CC(c3ccccc3)=NN2c2ccc(S(N)(=O)=O)cc2)cc1 (configuration not stated)
Potency [6]: inactive | viability, percent of control [5]: 5.45%

COc1cccc2c1CCCC2CCCN1CCN(C2CCCCC2)CC1 (configuration not stated)
Potency [8]: inactive | Potency [6]: inactive | viability, percent of control [5]: 28.8% | Potency [7]: 23.5 µM (active) | Potency [9]: 29.6 µM (active)

Cc1nc(N)sc1-c1ccnc(Nc2ccc(N3CCOCC3)cc2)n1
Potency [8]: inactive | Potency [6]: 2.66 µM (active) | viability, percent of control [5]: 24.4%

COc1cc(N2CCC(N3CCN(C)CC3)CC2)ccc1Nc1ncc(Cl)c(Nc2ccccc2S(=O)(=O)C(C)C)n1
Potency [8]: 2.09 µM (active) | Potency [6]: 11.9 µM (active) | viability, percent of control [5]: 3.91% | Potency [9]: 23.5 µM (active)

O=C1Nc2ccc(Cl)cc2C(C#CC2CC2)(C(F)(F)F)O1 (configuration not stated)
Potency [6]: 30.6 µM (active)

CC(C)C(=O)Nc1ncc(-c2cc(C(F)F)nn2-c2c(Cl)cccc2Cl)s1
Potency [8]: inactive | Potency [6]: 18.8 µM (active) | viability, percent of control [5]: 14.4% | Potency [7]: 16.6 µM (active) | Potency [9]: inactive

COc1ncc(-c2ccc3nccc(-c4ccnnc4)c3c2)cc1NS(=O)(=O)c1ccc(F)cc1F
Potency [8]: 1.05 µM (active) | Potency [6]: 11.9 µM (active) | viability, percent of control [5]: 4.41% | Potency [7]: inactive

CC(C)(C(=O)NCC(F)(F)C(F)(F)F)C(=O)N[C@@H]1C(=O)Nc2ccccc2-c2ccccc21
Potency [8]: inactive | Potency [6]: inactive | viability, percent of control [5]: 73.4% | Potency [7]: inactive | Potency [9]: inactive

From PubChem BioAssay (NCATS)
